Data from PubChem BioAssay (EPA / NIEHS).
Where “and” joins values, the source holds several entries; their conditions need not be identical. Equal values may be shown once. A structure can be active in one record and inactive in another. Calls of active or inactive are those of the source. The calls were made as follows: active = hit-call score of the fitted dose curve at least 0.9, where 1 is the maximum; inactive = score below 0.9.

Legend:
[1] = read-out: Human Leukocyte Antigen - DR isotype (HLADR), HLA-DRA (gene 3122); test: BSK_3C_HLADR: BioMAP Diversity Plus: 3C Assay for Human Leukocyte Antigen - DR isotype (HLADR) Biomarker Activity (AID 2283019); conditions: primary human endothelial cells (HUVEC); actives raise or lower the signal
How it was run: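 Primary human umbilical vein endothelial cells (3C system) were dosed with compound and cell-surface HLA-DR was quantified by ELISA at 24 h. Activity was fitted bidirectionally against DMSO as negative control and baseline.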

[2] = BSK_3C_Vis: BioMAP Diversity Plus: 3C Assay for Morphology Visualization (AID 2283025); conditions: primary human endothelial cells (HUVEC);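 also: fitted both ways so gain or loss versus DMSO counts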;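 as to AC50: light microscopy image of cell morphology used as background control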
How it was run: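 Human umbilical vein endothelial cell morphology was inspected by light microscopy 24 h after chemical dosing; scored bidirectionally relative to DMSO.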

[3] = read-out: Vascular endothelial growth factor receptor 2 (Homo sapiens) (UniProt P35968); test: BSK_4H_VEGFRII: BioMAP Diversity Plus: 4H Assay for Vascular endothelial growth factor receptor 2 (VEGFR2) Biomarker Activity (AID 2283031); conditions: primary human endothelial cells (HUVEC); actives raise or lower the signal;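 as to AC50: cell-surface VEGFR2 protein level quantified by ELISA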
How it was run: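 Primary human umbilical vein endothelial cells in the BioMAP 4H system were dosed with test chemical, and 24 h later VEGFRII was measured by ELISA. Activity was fitted bidirectionally against DMSO as negative control and baseline.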

[4] = read-out: Monokine induced gamma interferon (MIG), CXCL9 (gene 4283); test: BSK_CASM3C_MIG: BioMAP Diversity Plus: CASM3C Assay for Monokine induced gamma interferon (MIG) Biomarker Activity (AID 2283048); conditions: primary human coronary artery smooth muscle cells; actives raise or lower the signal;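 also: MIG protein level measured by ELISA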
[5] = read-out: Intercellular Adhesion Molecule 1 (ICAM1), ICAM1 (gene 3383); test: BSK_KF3CT_ICAM1: BioMAP Diversity Plus: KF3CT Assay for Intercellular Adhesion Molecule 1 (ICAM1) Biomarker Activity (AID 2283067); conditions: primary human keratinocytes with fibroblasts; actives raise or lower the signal
How it was run: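 Human keratinocyte plus foreskin fibroblast primary co-culture was exposed to chemical for 24 h. ICAM-1 was then quantified by ELISA, and the data were fit bidirectionally against DMSO as the negative control and baseline.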

[6] = read-out: Transforming growth factor beta 1 (TGFb1), TGFB1 (gene 7040); test: BSK_KF3CT_TGFb1: BioMAP Diversity Plus: KF3CT Assay for Transforming growth factor beta 1 (TGFb1) Biomarker Activity (AID 2283072); conditions: primary human keratinocytes with fibroblasts; actives raise or lower the signal
How it was run: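 Human keratinocyte/foreskin fibroblast co-culture; TGF-b1 measured by ELISA 24 h after dosing, fitted bidirectionally versus DMSO. Cytotoxicity checked in parallel cultures by total protein (SRB staining, 560 nm).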

[7] = read-out: C-C motif chemokine 2 (Homo sapiens) (UniProt P13500); test: BSK_KF3CT_MCP1: BioMAP Diversity Plus: KF3CT Assay for Monocyte Chemoattractant Protein 1 (MCP1/CCL2) Biomarker Activity (AID 2283073); conditions: primary human keratinocytes with fibroblasts; actives raise or lower the signal
How it was run: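 Human keratinocyte plus foreskin fibroblast primary co-culture exposed to chemical for 24 h. MCP-1 levels measured by ELISA. Bidirectional curve fitting relative to DMSO negative control as baseline.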

[8] = read-out: Interleukin-8 (IL8), CXCL8 (gene 3576); test: BSK_SAg_IL8: BioMAP Diversity Plus: SAg Assay for Interleukin-8 (IL8) Biomarker Activity (AID 2283094); conditions: primary human HUVEC with PBMC; actives raise or lower the signal
How it was run: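 Human umbilical vein endothelial cells co-cultured with PBMC, stimulated with superantigen; IL-8 measured by ELISA 24 h after chemical dosing. Bidirectional fitting versus DMSO; SRB staining in parallel cultures tracks cytotoxicity.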

[9] = BSK_SAg_Proliferation: Cell Proliferation Assessment in the BioMAP Diversity Plus: SAg Assay (AID 2283095); conditions: primary human HUVEC with PBMC
How it was run: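 Human umbilical vein endothelial cells co-cultured with PBMC; sulforhodamine B total-protein staining (0.1% SRB after 10% TCA fixation, absorbance 560 nm) at 96 h in sub-confluent culture. Fitted bidirectionally against DMSO.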

[10] = BSK_BT_PBMCCytotoxicity: PBMC Cytotoxicity Assessment in the BioMAP Diversity Plus: BT Assay (AID 2284225); conditions: primary human B cells with PBMC;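 also: PBMC viability measured by Alamar Blue dye reduction fluorescence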
How it was run: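 PBMC (75,000/well) pretreated with compound 1 h, then activated with SEB and TSST-1 (20 ng/mL each final), incubated 90 h; Alamar Blue added 6 h, fluorescence read at 546/580 nm. Fitted relative to DMSO.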

[11] = BSK_BT_Bcell_Proliferation: Viability Assessment in the BioMAP Diversity Plus: BT Assay for B cell Proliferation (AID 2284227); conditions: primary human B cells with PBMC
How it was run: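 SRB-based protein staining (0.1% SRB after 10% TCA fixation, 560 nm) quantifies proliferation in human B cells co-cultured with PBMC, 72 h post-dosing, with signal gain scored relative to DMSO negative control.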

[12] = read-out: Interleukin 6 (IL6), IL6 (gene 3569); test: BSK_BT_xIL6: BioMAP Diversity Plus: BT Assay for Interleukin 6 (IL6) Biomarker Activity (AID 2284228); conditions: primary human B cells with PBMC
How it was run: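 Human B cell plus PBMC co-culture exposed to test chemical for 24 h; secreted IL-6 quantified by Luminex xMAP bead assay. Activity fitted in the positive direction against DMSO as negative control and baseline.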

[13] = read-out: Interleukin 17A (IL17A), IL17A (gene 3605); test: BSK_BT_xIL17A: BioMAP Diversity Plus: BT Assay for Interleukin 17A (IL17A) Biomarker Activity (AID 2284229); conditions: primary human B cells with PBMC
How it was run: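 B cells co-cultured with PBMC were exposed to test chemicals, and secreted IL-17A was quantified 24 h after dosing by Luminex xMAP bead immunoassay. Activity was fitted in the gain direction against DMSO as baseline.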

[14] = read-out: Collagen IV, COL4A1 (gene 1282); test: BSK_MyoF_CollagenIV: BioMAP Diversity Plus: MyoF Assay for Collagen IV Biomarker Activity (AID 2284247); conditions: primary human lung fibroblasts
How it was run: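 Primary human lung fibroblasts (MyoF system) dosed 24 h; Collagen IV measured by ELISA. Activity fitted in positive direction against DMSO; cytotoxicity tracked by SRB total-protein staining in parallel cultures.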

[15] = read-out: Matrix Metallopeptidase 1 (MMP1), MMP1 (gene 4312); test: BSK_MyoF_MMP1: BioMAP Diversity Plus: MyoF Assay for Matrix Metallopeptidase 1 (MMP1) Biomarker Activity (AID 2284268); conditions: primary human lung fibroblasts
How it was run: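 ELISA readout of MMP1 in primary human lung fibroblast cultures, 24 h post-dosing. Gain of signal versus DMSO vehicle control defines activity. Parallel SRB staining (0.1% after 10% TCA fixation, 560 nm) flags overt cytotoxicity.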

[16] = read-out: TIMP metallopeptidase inhibitor 1 (TIMP1), TIMP1 (gene 7076); test: BSK_MyoF_TIMP1: BioMAP Diversity Plus: MyoF Assay for TIMP metallopeptidase inhibitor 1 (TIMP1) Biomarker Activity (AID 2284269); conditions: primary human lung fibroblasts
How it was run: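 Fibroblasts from human lung are dosed with chemical, cultured 24 h, and assayed for TIMP-1 by ELISA. Increases over the DMSO baseline are scored, with SRB total-protein staining run in parallel for cytotoxicity.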

[17] = read-out: Low-density lipoprotein receptor (LDLR), LDLR (gene 3949); test: BSK_CASM3C_LDLR: BioMAP Diversity Plus: CASM3C Assay for Low-density lipoprotein receptor (LDLR) Biomarker Activity (AID 2283045); conditions: primary human coronary artery smooth muscle cells; actives raise or lower the signal;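 also: LDLR protein level on the cell surface quantified by ELISA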
[18] = read-out: E-selectin (Homo sapiens) (UniProt P16581); test: BSK_LPS_Eselectin: BioMAP Diversity Plus: LPS Assay for Eselectin Biomarker Activity (AID 2283077); conditions: primary human HUVEC with PBMC; actives raise or lower the signal
How it was run: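 Human umbilical vein endothelial cells co-cultured with peripheral blood mononuclear cells under LPS stimulation; E-selectin measured by ELISA 24 h after chemical dosing. Activity fitted bidirectionally against DMSO as negative control and baseline.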

[19] = read-out: CD40, CD40 (gene 958); test: BSK_SAg_CD40: BioMAP Diversity Plus: SAg Assay for CD40 Biomarker Activity (AID 2283088); conditions: primary human HUVEC with PBMC; actives raise or lower the signal
How it was run: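 Human umbilical vein endothelial cells co-cultured with PBMC; CD40 levels measured by ELISA with fluorescence read-out 24 h after chemical dosing. Gain or loss of signal fitted bidirectionally against DMSO baseline.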

[20] = BSK_SAg_SRB: Viability Assessment in the BioMAP Diversity Plus: SAg Assay (AID 2283096); conditions: primary human HUVEC with PBMC;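 also: cells read one day after compound addition; hits may be either gain or loss of signal compared with DMSO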
How it was run: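 Total protein by sulforhodamine B staining, 24 h after dosing, in HUVEC–PBMC co-culture; DMSO-referenced bidirectional fitting.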

Measured: AC50

Sequence of E-selectin (Homo sapiens) (P16581 whole entry, looked up): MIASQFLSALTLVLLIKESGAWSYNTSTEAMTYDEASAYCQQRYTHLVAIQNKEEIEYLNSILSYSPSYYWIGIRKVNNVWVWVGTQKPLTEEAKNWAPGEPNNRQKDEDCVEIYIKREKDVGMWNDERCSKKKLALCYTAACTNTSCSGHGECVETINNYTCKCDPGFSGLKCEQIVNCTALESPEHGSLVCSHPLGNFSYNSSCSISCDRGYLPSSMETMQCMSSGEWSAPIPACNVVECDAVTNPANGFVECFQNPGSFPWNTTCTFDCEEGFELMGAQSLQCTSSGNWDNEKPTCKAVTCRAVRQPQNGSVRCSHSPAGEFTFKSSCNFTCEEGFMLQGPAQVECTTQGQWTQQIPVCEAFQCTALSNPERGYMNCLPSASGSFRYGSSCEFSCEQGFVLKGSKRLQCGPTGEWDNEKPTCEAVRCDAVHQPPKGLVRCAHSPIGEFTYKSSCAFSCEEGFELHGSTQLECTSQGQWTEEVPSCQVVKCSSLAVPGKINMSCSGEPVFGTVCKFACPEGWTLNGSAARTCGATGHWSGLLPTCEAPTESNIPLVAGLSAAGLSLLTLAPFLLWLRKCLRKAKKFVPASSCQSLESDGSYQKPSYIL

CC(C)(c1cc(Cl)c(O)c(Cl)c1)c1cc(Cl)c(O)c(Cl)c1
active: [1] 10.2 µM | [2] 39.6 µM | [3] 6.9 µM | [4] 32.9 µM | [5] 7.95 µM | [6] 5.27 µM | [7] 10 µM | [8] 31 µM | [9] 25.9 µM | [16] 9.55 µM
inactive: [10] | [11] | [12] | [13] | [14] | [15]

O=[N+]([O-])c1ccc(Cl)cc1
inactive: [1] | [2] | [3] | [17] | [4] | [5] | [6] | [7] | [18] | [19] | [8] | [9] | [20]

c1ccc(Nc2ccc3ccccc3c2)cc1
inactive: [3] | [17] | [4] | [18] | [19] | [8] | [9] | [20] | [10] | [14] | [15]
active: [1] 31.1 µM | [2] 8.8 µM | [5] 36.6 µM | [6] 26.6 µM | [7] 30.9 µM | [11] 27.2 µM | [12] 29.9 µM | [13] 20 µM | [16] 34.4 µM

O=C1C=CC(=O)C=C1
active: [1] 28.8 µM and 13.8 µM | [2] 8.8 µM | [5] 24.5 µM and 21.7 µM | [6] 29.9 µM and 12.4 µM | [7] 27.7 µM and 16.1 µM | [18] 26.4 µM and 30.4 µM | [19] 29 µM and 27.7 µM | [9] 6.38 µM and 3.38 µM | [10] 17.3 µM and 27.7 µM | [11] 17.8 µM and 24.2 µM | [12] 11.3 µM and 25.7 µM | [13] 13.6 µM and 20 µM | [14] 34.4 µM | [15] 5.76 µM | [16] 30.3 µM
inactive: [2] | [3] | [17] | [4] | [8] | [20] | [14] | [15] | [16]

O=C1C(Cl)=C(Cl)C(=O)C(Cl)=C1Cl
active: [1] 6.64 µM | [2] 4.54 µM | [3] 34.3 µM | [4] 29.1 µM | [5] 20 µM | [6] 20 µM | [7] 10.1 µM | [18] 30.2 µM | [19] 25.3 µM | [8] 28 µM | [9] 7.77 µM | [20] 30.9 µM | [10] 26.4 µM | [11] 26 µM | [12] 30.3 µM | [13] 20 µM | [14] 25 µM | [16] 28 µM
inactive: [17] | [15]

COCC(=O)N(c1c(C)cccc1C)N1CCOC1=O
inactive: [1] | [2] | [3] | [17] | [4] | [5] | [6] | [7] | [18] | [19] | [8] | [9] | [20] | [10] | [11] | [12] | [13] | [14] | [15] | [16]

CC(C)CCCCCCCOP(=O)(Oc1ccccc1)Oc1ccccc1
active: [1] 6.74 µM | [2] 5.61 µM | [3] 10.9 µM | [17] 6.45 µM | [6] 20 µM | [7] 31.4 µM | [18] 23 µM | [19] 26.2 µM | [8] 11.9 µM | [9] 15.8 µM | [20] 25.9 µM | [10] 35.8 µM | [11] 29.5 µM | [12] 26.1 µM | [13] 19.5 µM | [15] 5.17 µM | [16] 20 µM
inactive: [4] | [5] | [14]
